Publication PMC5540273 (PLoS ONE, 2017)
Like-named read-outs stand apart in the source and are kept apart here.

How the values were obtained:
[1] = tested on: FYN; conditions: concentration: 1 μM, replicates: in singlicate; n = 1
[2] = tested on: GAK; conditions: concentration: 1 μM, replicates: in singlicate; n = 1
[3] = tested on: T1, GCN2(Kin.Dom.2,S808G); conditions: concentration: 1 μM, replicates: in singlicate; n = 1
T1 construct: gene EIF2AK4

[4] = tested on: GRK1; conditions: concentration: 1 μM, replicates: in singlicate; n = 1
[5] = tested on: T2, GRK2; conditions: concentration: 1 μM, replicates: in singlicate; n = 1
T2 construct: gene ADRBK1

[6] = tested on: T3, GRK3; conditions: concentration: 1 μM, replicates: in singlicate; n = 1
T3 construct: gene ADRBK2

[7] = tested on: GRK4; conditions: concentration: 1 μM, replicates: in singlicate; n = 1
[8] = tested on: GRK7; conditions: concentration: 1 μM, replicates: in singlicate; n = 1
[9] = tested on: GSK3A; conditions: concentration: 1 μM, replicates: in singlicate; n = 1
[10] = tested on: GSK3B; conditions: n = 1
[11] = concentration: 1 μM, replicates: in singlicate
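Also: KINOMEscan kinase panel screen.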

| Structure (SMILES) | %Inh [1] | %Inh [2] | %Inh [3] | %Inh [4] | %Inh [5] | %Inh [6] | %Inh [7] | %Inh [8] | %Inh [9] | %Inh ([10]; 1 µM) | %Inh [10, 11] |
| --- | --- | --- | --- | --- | --- | --- | --- | --- | --- | --- | --- |
| COc1ccc(C2=C(Nc3cccc(O)c3)C(=O)NC2=O)cc1 [SB-390766] | 34% | 0% | 61% | 0% | 0% | 33% | 0% | 0% | 41% | 35% |  |
| COc1cc(Nc2ccnc3cc(-c4ccncc4)ccc23)cc(OC)c1OC.Cl [GW494610] | 75% | 84% | 0% | 4% | 0% | 35% | 5% | 0% | 10% |  | 0% |
| CC(C)c1nc(-c2cccc(NS(=O)(=O)c3c(F)cccc3F)c2)c(-c2ccnc(Nc3ccc(N4CCOCC4)nc3)n2)s1.Cl [GSK1723980] | 98.6% | 91.2% | 100% | 9% | 0% | 0% | 0% | 0% | 74% |  | 15% |
| COc1cccc(CC(=O)N2CCc3cc(-c4cn(C)c5ncnc(N)c45)ccc32)c1 [GSK2608899] | 9% | 31% | 70% | 0% | 0% | 0% | 9% | 0% | 0% |  | 15% |
| CC(C)c1nc(-c2ccc(F)c(NS(=O)(=O)c3c(F)cccc3F)c2)c(-c2ccnc(Nc3ccc(N4CCOCC4)nc3)n2)s1 [GSK1804250] | 95.9% | 92.1% | 100% | 0% | 6% | 7% | 9% | 0% | 40% |  | 23% |
| Fc1cc(Cl)ccc1Nc1ccnc2cc(-c3ccc(CN4CCOCC4)o3)ccc12 [GW560109] | 90.9% | 84% | 13% | 5% | 0% | 46% | 2% | 0% | 1% |  | 24% |
| Cl.Cl.NC(CNC(=O)c1cc(Br)c(-c2ccnc3[nH]ccc23)s1)c1ccccc1 (centres unmarked) [GSK1322949] | 17% | 85% | 0% | 3% | 39% | 70% | 76% | 75% | 0% |  | 3% |
| CN(c1ccc(NC(=O)N2CCN(CCCN3CCOCC3)CC2)cc1)c1ccnc(Nc2ccc(CS(C)(=O)=O)cc2)n1.Cl [GW830899] | 18% | 59% | 0% | 0% | 0% | 0% | 43% | 0% | 0% |  | 0% |
| O=C(O)C(F)(F)F.O=c1[nH]ccc2nc(N[C@@H]3CCNC3)nc(Nc3ccc4c(c3)S(=O)(=O)CC4)c12 [GSK2181306] | 43% | 76% | 97.3% | 95.2% | 49% | 60% | 88% | 65% | 97.8% |  | 92.1% |
| O=C(Nc1c(F)cccc1F)c1cc(C(=O)c2ccccc2F)c[nH]1 [GSK1326180] | 0% | 0% | 0% | 0% | 0% | 35% | 0% | 0% | 10% |  | 1% |
| O=C(Nc1n[nH]c2nc(-c3cccc(O)c3)ccc12)C1CC1 [SB-711805] | 0% | 23% | 12% | 24% | 0% | 0% | 24% | 3% | 98.8% | 96.3% |  |
| CN(C)CCOc1ccc(-c2cc(-c3ccc(Cl)c(O)c3)c(-c3ccncc3)[nH]2)cc1.Cl.Cl [SB-684387] | 78% | 42% | 0% | 43% | 0% | 21% | 0% | 17% | 41% |  | 10% |
| CN(C)CCNS(=O)(=O)c1ccc(-c2ccnc3[nH]ccc23)cc1 [GSK977620] | 18% | 1% | 14% | 71% | 0% | 72% | 0% | 86% | 0% |  | 11% |
| Cl.Cl.NCC(NC(=O)c1cc(-c2cccnc2)c(-c2ccnc3[nH]ccc23)s1)c1ccccc1 (centres unmarked) [GSK1323434] | 6% | 88% | 0% | 0% | 8% | 39% | 4% | 21% | 34% |  | 22% |
| Cn1cc(-c2ccc3c(c2)CCN3C(=O)Cc2cc(F)cc(C(F)(F)F)c2)c2c(N)ncnc21 [GSK2635225] | 41% | 21% | 2% | 0% | 0% | 0% | 3% | 0% | 8% |  | 2% |
| CS(=O)(=O)c1cccc(CNc2nc(Nc3ccc4c(c3)CCC(=O)N4)ncc2C(F)(F)F)c1 | 10% | 16% | 0% | 24% | 0% | 0% | 0% | 0% | 55% |  | 0% |
| COc1cccc(NC(=O)NCCNc2ccnc(Nc3ccc(F)cc3)n2)c1 [GSK1379879] | 0% | 0% | 0% | 0% | 0% | 68% | 0% | 0% | 11% |  | 16% |
